From PubChem
In the library only some 5.3% were active in any assay of this set; here they are far more common.
Tau ThT inhib = tau fibrillization inhibition (ThT binding) | Potency, µM (highest dose often 57.4 µM), inactives show at the highest dose activity, negative = inhibition, usual class: inhibitors | AID 1460 | hit rate 2.1% among 270,000 | recombinant tau K18 P301L, heparin-induced fibrillization, ThT fluorescence; further: potency means the concentration at half of the fitted maximal effect; nearly all actives have a fitted effect of over 55% in size
Target sequence (P10636 561-689 P618L limits assumed): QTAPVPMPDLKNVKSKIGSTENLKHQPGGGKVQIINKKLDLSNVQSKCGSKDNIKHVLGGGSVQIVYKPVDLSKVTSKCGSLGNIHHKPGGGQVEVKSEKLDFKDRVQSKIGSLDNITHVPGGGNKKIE
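Heparin-induced fibrillization of the P301L-mutant K18 repeat-domain fragment of human tau was followed by ThT binding in quantitative high-throughput format.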
Tau FP inhib = inhibitors of human tau fibril formation | K18 P301L tau heparin fibrillization, Alexa594 FP, 6 h | hit rate 0.39% among 280,000 | Potency, µM (top dose mostly 57.7 µM), inactives show top-dose activity, negative = inhibition, usual class: inhibitors; further: potency means the concentration at half of the fitted maximal effect; nearly all actives have a fitted effect of over 55% in size
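Read-out: fluorescence polarization of Alexa 594-labeled tau (0.24 uM), 555 nm excitation, 632 nm emission. Mixtures held 15 uM unlabeled K18 P301L, compound and 20 uM heparin, pH 7 acetate buffer, incubated 6 hr at 37 C.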
Coupling enz = counter-screen for Giardia aldolase inhibitors: coupling enzyme system. coupling enzyme system counterscreen, AmpLite Red fluorescence. hit rate 0.67% among 290,000. AID 2472. activity change, negative = inhibition, % at 58.2 µM, hits read low; in the data active means activity change below about -30%
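Counterscreen of the coupled detection system alone, without aldolase: glyceraldehyde-3-phosphate coupling enzymes plus AmpLite Red readout. Compounds at 57.5 uM final, 10 min RT preincubation, 20 min RT reaction, fluorescence 525/598 nm.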
Sfp PPTase inh = Sfp phosphopantetheinyl transferase inhibition | Biochemical Sfp PPTase activity, qHTS | hit rate 3.5% among 310,000 | AID 1490 | Q9F4F7 | Potency, µM, inactives show largest response in the series, negative = inhibition, most hits filed as inhibitors;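 further: the enzyme is Sfp with the accession as filed and its product quenches rhodamine fluorescence; potency means the concentration at half of the fitted maximal effect; 0% = enzyme reaction without inhibitor and -100% = no enzyme wells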
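Compounds were incubated with enzyme (final 15 nM) for 15 min at room temperature before substrate addition started the reaction. Fluorescence at 525 nm excitation, 598 nm emission was recorded immediately and after 30 minutes.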
KDM4E inh = inhibitors of human JMJD2E histone demethylase; B2RXH2; JMJD2E catalytic domain, FDH-coupled NADH fluorescence (FDH is formaldehyde dehydrogenase); hit rate 1.6% among 230,000; Potency, µM (top dose mostly 57.1 µM), for inactives: at the top dose activity change, negative = inhibition, usual class: inhibitors; active means well fitted inhibition curve with a large enough effect, not every such curve was filed as active; inconclusive means small, poorly fitted or top-dose-only effect, or another doubt; inactive means no such curve, though single readings can be large or run the other way;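 further: potency means the concentration at half of the fitted maximal effect; 0% = wells with enzyme and -100% = buffer wells without enzyme; nearly all actives have a fitted effect of over 50% in size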
Target sequence (B2RXH2 1-337 limits assumed): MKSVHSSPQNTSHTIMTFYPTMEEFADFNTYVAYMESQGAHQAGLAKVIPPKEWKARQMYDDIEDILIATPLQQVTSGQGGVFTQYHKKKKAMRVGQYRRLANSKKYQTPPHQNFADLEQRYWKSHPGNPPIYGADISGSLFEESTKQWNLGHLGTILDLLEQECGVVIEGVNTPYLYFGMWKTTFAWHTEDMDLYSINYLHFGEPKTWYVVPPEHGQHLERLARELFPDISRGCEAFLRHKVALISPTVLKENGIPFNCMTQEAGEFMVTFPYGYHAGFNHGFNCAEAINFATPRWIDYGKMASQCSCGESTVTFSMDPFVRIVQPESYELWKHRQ
Tau fluor counter = counter-screen for tau fibril formation inhibitors; tau K18 P301L Alexa594 fluorescence, heparin fibrillization; Potency, µM (titrated, usually from 57.7 µM), for inactives: at the top dose activity change, negative = decrease; hit rate 0.93% among 280,000; AID 1463; further: potency means the concentration at half of the fitted maximal effect; nearly all actives have a fitted effect of over 55% in size
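Human tau K18 P301L (15 uM unlabeled, 0.24 uM Alexa 594-labeled) in 100 mM sodium acetate pH 7 with 20 uM heparin, 6 hr at 37 C. ThT 30 uM added, 1 hr ambient; Alexa 594 FP and total fluorescence read at 555/632 nm.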
* hit, by the source's call; [ ] = dose if it differs, or a comment. Unless noted, the call rests on the fitted dose curve; in most records, active means well fitted curve in the direction sought with a large enough effect; inconclusive means small, poorly fitted or top-dose-only effect, or another doubt; inactive means no such curve, though single readings can be large; an effect the other way counts as inactive or inconclusive. Unless noted, on the % scale 0 is the no-effect control and ±100 the full control effect.

CCOn1c(=O)c(-c2cccs2)[n+]([O-])c2ccccc21 was read as Tau ThT inhib -25%, Tau FP inhib -4%, Coupling enz 2, Sfp PPTase inh -7%, KDM4E inh -12% and Tau fluor counter -9%.
`O=C(O)CSc1nc2sc3c(c2c(=O)n1Cc1ccccc1)CCCCC3` gave Coupling enz 15 and Sfp PPTase inh -4%.
For O=C(Nc1ccc2ccccc2c1)C(=O)C1C(=O)Nc2ccccc21 (centres undefined) the results were Tau ThT inhib 4µM*, Tau FP inhib 3%, Coupling enz 1, Sfp PPTase inh -12%, KDM4E inh 8.9µM* and Tau fluor counter -25%.
`CCOC(=O)c1cc(-c2ccco2)nn1-c1ccc(C)cc1` gave Tau ThT inhib -12%, Tau FP inhib 3%, Coupling enz 0, Sfp PPTase inh inconclusive, KDM4E inh -13% and Tau fluor counter -2%.
FC(F)(F)c1ccc2c(c1)C1C=CCC1C(c1ccncc1)N2 (centres undefined) was read as Tau ThT inhib inconclusive, Tau FP inhib inconclusive, Coupling enz -11, Sfp PPTase inh -7%, KDM4E inh inconclusive and Tau fluor counter inconclusive.
Screening Cc1ccc(-c2[nH]ncc2CNCCc2cnn(-c3ccccc3)c2)cc1C returned Tau ThT inhib -7%, Tau FP inhib 0%, Coupling enz -4, Sfp PPTase inh 79µM*, KDM4E inh 0% and Tau fluor counter -13%.
`CC(C)(C)c1ccc(/C=N/NC(=O)Cc2c[nH]c3ccccc23)cc1` gave Tau ThT inhib inconclusive, Tau FP inhib -14%, Coupling enz 1, Sfp PPTase inh 1%, KDM4E inh -3% and Tau fluor counter 14µM*[quencher].
O=C(CSc1n[nH]c(-c2ccccc2)n1)c1ccc(O)c(O)c1 was read as Tau ThT inhib inconclusive, Tau FP inhib 2%, Coupling enz -10, Sfp PPTase inh -14%, KDM4E inh 28µM* and Tau fluor counter -17%.
`Cc1cccc(C2c3[nH]c4ccccc4c3CCN2Cc2cccn2-c2ncccn2)c1` (centres undefined) gave Tau ThT inhib -13%, Tau FP inhib 2%, Coupling enz -3, Sfp PPTase inh -25%, KDM4E inh 32µM* and Tau fluor counter -28%.
For CCOc1cc(/C=N/NC(=O)c2cccc([N+](=O)[O-])c2)ccc1OS(=O)(=O)c1ccccc1 the results were Tau ThT inhib -17%, Tau FP inhib -8%, Sfp PPTase inh 22%, KDM4E inh 12% and Tau fluor counter 14µM*[quencher].
Screening Cc1noc(/C=C/c2ccccc2F)c1S(=O)(=O)N1CCC(C(=O)N2CCOc3ccccc32)CC1 returned Tau ThT inhib 3%, Tau FP inhib -2% and Tau fluor counter -12%.
CNc1ccc(Cl)nn1 was read as Tau ThT inhib 7%, Tau FP inhib -9%, Coupling enz 0, Sfp PPTase inh 14%, KDM4E inh -27% and Tau fluor counter 0%.
For CC(=O)c1cccc(NC(=O)C(CC(C)C)NS(=O)(=O)c2ccc3c(c2)CCN3C(C)=O)c1 (centres undefined) the results were Tau ThT inhib 2%, Tau FP inhib 6% and Tau fluor counter -3%.
O=C(O)C(Cc1c[nH]c2ccccc12)NS(=O)(=O)c1cccc2nsnc12 (centres undefined) was read as Tau ThT inhib 14%, Tau FP inhib 3%, Coupling enz -11, Sfp PPTase inh 56µM*, KDM4E inh 0% and Tau fluor counter 7%.
`O=C(NCc1ccccn1)c1ccc2c(c1)N(Cc1ccccc1)CCS2` gave Tau ThT inhib inconclusive, Tau FP inhib 18%, Coupling enz 0, Sfp PPTase inh inconclusive, KDM4E inh inconclusive and Tau fluor counter -27%.
For Cc1csc(Nc2ccc(Cl)cc2)n1 the results were Tau ThT inhib inconclusive, Tau FP inhib 8%, Coupling enz -8, Sfp PPTase inh 12%, KDM4E inh -7% and Tau fluor counter inconclusive.
For Nc1ccc(-n2cc(-c3ccccc3)[nH]c2=S)cc1 the results were Coupling enz 1 and Sfp PPTase inh 35µM*.
Screening COc1ccc(NC(=S)NC(NC(=O)c2ccccc2Cl)C(Cl)(Cl)Cl)c([N+](=O)[O-])c1 (centres undefined) returned Tau ThT inhib inconclusive, Tau FP inhib 6%, Coupling enz 2, Sfp PPTase inh 18%, KDM4E inh -11% and Tau fluor counter inconclusive.
N#C/C(=N\Nc1cccc(C(F)(F)F)c1)C(=O)c1ccsc1 was read as Tau ThT inhib 14µM*, Tau FP inhib 15%, Coupling enz 0, Sfp PPTase inh 16%, KDM4E inh -6% and Tau fluor counter inconclusive.
`COc1ccc(N=Cc2c(O)c3ccccc3n2C(C)=O)cc1` gave Tau ThT inhib 16µM*, Tau FP inhib inconclusive, Coupling enz -16, Sfp PPTase inh 18µM*, KDM4E inh inconclusive and Tau fluor counter inconclusive.
O=C(O)CNC(=O)CC1S/C(=N/N=C2/NC(=O)CS2)NC1=O (centres undefined) was read as Tau ThT inhib inconclusive, Tau FP inhib -3%, Coupling enz 0, Sfp PPTase inh 32µM*, KDM4E inh 34% and Tau fluor counter -10%.
Screening CCCN(CCC)CC(O)Cn1cc(/C=C/C(=O)c2ccc(OCC)cc2)c2ccccc21 (centres undefined) returned Tau ThT inhib 8.9µM*, Tau FP inhib 0% and Tau fluor counter inconclusive.
`CCC(=O)NC(c1ccccc1OC)c1ccc2cccnc2c1O` (centres undefined) gave Tau ThT inhib 2%, Tau FP inhib 11%, Coupling enz 0, Sfp PPTase inh 19%, KDM4E inh 25µM* and Tau fluor counter 2%.
CCCCCCC(=O)N1C/C=C\C(c2ccc(OC)cc2)N(Cc2ccc(F)cc2)C(=O)C1Cc1ccccc1 (centres undefined) was read as Coupling enz 1 and Sfp PPTase inh -10%.
Screening S=c1nc(C2CCCCC2)[nH][nH]1 returned Tau ThT inhib -10%, Tau FP inhib 4%, Coupling enz 1, Sfp PPTase inh 56µM*, KDM4E inh inconclusive and Tau fluor counter -2%.
For Cc1cc(NC(=O)CCCn2c(C)c3cnn(-c4ccccc4)c(=O)c3c2C)ccc1Br the results were Tau ThT inhib -7%, Tau FP inhib -10% and Tau fluor counter inconclusive.
